Compounds with a hit are over-represented: about 21% of the library has one in this group of screens.
Pf growth 96h: Primary qHTS for delayed death inhibitors of the malarial parasite plastid, 96 hour incubation. P. falciparum luciferase reporter growth, 96 h. Potency, µM (top dose mostly 28.7 µM), hits mostly inhibitors. 6.9% of 320,000 active. AID 504834, 2011; active = well fitted inhibition curve with a large enough effect; inconclusive = small, poorly fitted or top-dose-only effect, or another doubt; inactive = no such curve, though single readings can be large or run the other way
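Cell-based qHTS: luciferase-tagged P. falciparum in erythrocytes (2% hematocrit, 0.05% parasitemia final) incubated with compounds for 96 hours, 37 C, 5% CO2; luciferase detection reagent then added and luminescence measured.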
Pf growth 48h: Primary qHTS for delayed death inhibitors of the malarial parasite plastid, 48 hour incubation; P. falciparum luciferase growth in erythrocytes, 48 h; Potency, µM (doses to about 28.7 µM), hits mostly inhibitors; 5.9% of 310,000 active; AID 504832, 2011; active = well fitted inhibition curve with a large enough effect; inconclusive = small, poorly fitted or top-dose-only effect, or another doubt; inactive = no such curve, though single readings can be large or run the other way
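Cell-based growth assay: transgenic P. falciparum expressing firefly luciferase, cultured in red cells within RPMI 1640 containing 0.5% w/v Albumax, 24 mM bicarbonate and gentamycin. A drop in luciferase activity indicates inhibition.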
SARS PLP yeast: qHTS of Yeast-based Assay for SARS-CoV PLP; AID 485353, 2010; Potency, µM (highest dose often 32.9 µM), usual class: activators; S. cerevisiae expressing SARS-CoV PLpro, growth rescue; 0.19% of 330,000 active; also: nearly all actives have a fitted effect of over 55% in size
NS1 inh: qHTS Assay for Inhibitors of Influenza NS1 Protein Function; 0.4% of 270,000 active; Potency, µM (highest dose often 46.1 µM); also: actives are rising curves; nearly all actives have a fitted effect of over 50% in size
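S. cerevisiae expressing influenza A NS1, grown in glucose, washed, then diluted 1:100 into pH 6.0 -URA galactose medium with 23 nl compound. Growth recovery read as OD600; NS1-free strain serves as control.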
Shiga inhibitor: A qHTS for Small Molecule Inhibitors of Shiga Toxin. AID 2315, 2010. 9.2% of 290,000 active. Vero cells, Shiga toxin protein synthesis inhibition reporter. inhibition, % at 38.7 µM; in the data active = inhibition mostly above about 28%, no sharp cut-off; inactive = mostly below about 43%
CHX counter-1: Cycloheximide Counterscreen for Small Molecule Inhibitors of Shiga Toxin | cell reporter, cycloheximide protein synthesis inhibition counterscreen | max response, % | 12% of 300,000 active; in the data active = max response mostly above about 13%, no sharp cut-off; inactive = mostly below about 14%; also: read at 38.3 µM for the half of the compounds with a filed dose
CHX counter-2: Cycloheximide Counterscreen for Small Molecule Inhibitors of Shiga Toxin (Confirmatory); shares compounds with Shiga inhibitor; Cycloheximide counterscreen, protein synthesis reporter, Shiga toxin assay; Potency, µM (top dose mostly 38.3 µM), usual class: activators; 3% of 510 active
Numbers stand for hits; 0 = inactive; ? = inconclusive; - = not tested or not shown; + = active, no number; ! = not confirmed by another sample; [ ] = remark or other dose. Unless noted, calls follow the shape of the full dose curve.

SMILES	Pf growth 96h	Pf growth 48h	SARS PLP yeast	NS1 inh	Shiga inhibitor	CHX counter-1	CHX counter-2
Nc1nc(-c2nn(Cc3ccccc3F)c3ncccc23)ncc1C1CC1	-	-	-	-	28.0	0	0
CCCCC1(C)Nc2ccccc2-c2nc3ccccc3n21 (stereo not drawn)	1.31µM	2.08µM	0	0	83.7	0	22.5µM
O=C(CN1CCN(S(=O)(=O)N2CCCCCC2)CC1)Nc1ccc(Br)cc1	0	0	0	0	0	0	-
Cc1ccc2c(c1C)NC(C(=O)O)C1CC=CC21 (stereo not drawn)	-	?	0	0	110!	0	0
Cc1ccc(S(=O)(=O)NC(C(=O)N2CCOCCOCCOCC2)C(C)C)cc1 (stereo not drawn)	0	0	0	0	0	0	-
COc1cc2c(c(OC)c1OC)-c1c(cc(OC)c(OC)c1OC)C[C@](C)(O)[C@@H](C)C2	?	0	0	0	49	0	0
CS(=O)(=O)N1CCC(C(=O)NCc2ccc(Cl)cc2Cl)CC1	0	0	0	-	0	0	-
COc1cccc(-c2csc(N3CCN(S(=O)(=O)c4ccc(F)cc4)CC3)n2)c1	0	?	0	0	0	0	-
O=C(Nc1ccc(O)cc1)/C(=C\C=C\c1ccccc1)NC(=O)c1ccccc1	0	0	0	0	30.4	0	0
Cc1cnc(NC(=O)c2c(Cl)cnn2C)s1	0	0	0	0	40	0	0
CCc1nc2ccccc2c(=O)n1NCCc1ccccc1	0	0	0	0	49	0	0
Cc1cc(OCC(=O)NCc2ccccn2)cc(C)c1Br	?	0	0	0	47.1	0	0
O=C(NC1CCCCC1)c1cccc(S(=O)(=O)N2CCCCC2)c1	4.1µM	0	0	0	71	0	0
Cc1nnc(NC(=O)C2COc3ccccc3O2)s1 (stereo not drawn)	-	0	0	0	98.8	0	?
Cn1c(=O)n(C)c2cc(NS(=O)(=O)c3ccc(Cl)s3)ccc21	0	0	0	-	0	0	-
Clc1ccc(-c2cn(-c3ccccc3)c3[n+]2CCS3)cc1	0[5.75 µM]	?	0	0	0	0	-
CC(=O)N[C@@H](Cc1c[nH]c2ccccc12)C(=O)OCC(=O)Nc1ccc(Cl)c(S(=O)(=O)N(C)C)c1	?	0	0	-	43	0	0
Cc1oncc1-c1csc(-c2ccccc2Cl)n1	0	0	0	0	121.3	0	?
CCCCCn1cnnc1SCC(=O)c1c(N)n(C2CC2)c(=O)[nH]c1=O	0	0	0	-	-	-	-
CC(C)Cc1ccc(C(C)C(=O)Nc2ccccc2O)cc1 (stereo not drawn)	0	?	0	0	0	0	-
CCOC(=O)c1c(C2COc3ccccc3O2)csc1NC(=O)c1ccco1 (stereo not drawn)	-	?	0	0	26	0	0
NC(=O)C1CCN(C(=O)C2c3ccccc3C(=O)N3CCc4ccccc4C23)CC1 (stereo not drawn)	0	0	0	0	46.2	0	0
O=C(Cn1c(NCCO)nc2ccccc21)c1ccccc1	9.28µM	0	0	0	+	0	0
O=[N+]([O-])/C(C(Cl)=C(Cl)Cl)=C(\Sc1ccccc1)N1CCCCC1	0	0	0	0	0	0	-
O=C(c1ccc(C(F)(F)F)cc1)N1CCN(c2ccc(N3CCOCC3)nn2)CC1	?	0	0	-	-	-	-
SMILES	Pf growth 96h	Pf growth 48h	SARS PLP yeast	NS1 inh	Shiga inhibitor	CHX counter-1	CHX counter-2
O=C1S/C(=C\c2ccc(Cl)cc2)C(=O)N1CCn1cnnn1	0	0	0	0	0	0	-
COc1ccc(C2C(C#N)=C3NC(=O)c4c(sc5c4CCCCC5)N3C3=C2C(=O)CC(C)(C)C3)cc1 (stereo not drawn)	?	?	0	?	0	0	-
CCN(CC)S(=O)(=O)c1ccc(C(=O)NCCc2ccccn2)cc1	0	0	0	-	45	0	0
CC1CCCCC1NC(=O)COc1ncnc2sccc12 (stereo not drawn)	?	0	0	-	-	-	-
O=c1cc(CN2CCC3(CC2)OCCO3)c2c(ccc3ccccc32)o1	-	?	0	0	0	0	-
COC(=O)c1ccc(NC(=O)Cc2ccc(F)cc2)cc1	0[1.15 µM]	0[1.15 µM]	0	0	151	0	?
Cc1cc(C)nc(NC(=O)C(c2ccccc2)c2ccccc2)n1	0	0	0	0	0	0	-
Cc1ccc(N(CC(=O)NCc2ccco2)C(=O)CCC(=O)Nc2nccs2)c(C)c1	0	0	0	0	27.2	0	0
COc1cc(/C=C2/C(=O)c3cccc([N+](=O)[O-])c3C2=O)c(Br)cc1O	0	0	0	0	61	0	?
COC(=O)[C@H](Cc1ccccc1)NC(=O)N1CCCCC1C (stereo partly drawn)	0	0	0	0	117.0	0	0
CCCCNC(=O)CSc1nnc(-c2c[nH]c3ccccc23)n1CC1CCCO1 (stereo not drawn)	-	?	0	0	0	0	-
COc1ccc(-c2cn[nH]c2C)cc1	0	0	0	0	0	0	-
C=CCOC(=O)C1=C(C)OC(N)=C(C(=O)OCC)C12C(=O)N(CC(N)=O)c1ccccc12 (stereo not drawn)	13µM	0	0	0	33	0	0
COc1ccccc1/C=C/C(=O)OCc1nc2ccccc2c(=O)[nH]1	0	?	0	?	45	0	0
Cc1cc(NC(=O)CSc2nc3ccsc3c(=O)n2Cc2ccccn2)n[nH]1	?	0	0	0	65	0	0
CCc1ccc(NC(=O)c2cnc(N3CCN(c4ccccn4)CC3)c3ccccc23)cc1	13µM	?	0	-	50	0	0
CCOc1ccc(C(=O)NC(C(=O)NCC(c2cccs2)N(C)C)C(C)C)cc1 (stereo not drawn)	?	0	0[6.58 µM]	-	-	-	-
O=C(CSCc1ccco1)NC1CCCC1	0	0	0	0	29.4	0	0
Cc1cc(NC(=O)C2CCCCC2C(=O)O)ccc1NC(=O)c1ccccc1 (stereo not drawn)	0	0	0	0	0	0	-
Cc1ccc2c(N)[nH]nc2n1	0	0	0	0	82	0	0
c1cc2c(cc1Cn1cnnn1)OCO2	0	0	0	0	158	0	0
COc1cccc(Nc2ncccc2C(=O)Nc2ccccc2)c1	-	?	0	0	0	0	-
O=C(NCCc1ccccc1)C1CCCN1S(=O)(=O)c1ccccc1 (stereo not drawn)	0	0	0	-	21.9	0	0
COc1ccc(CNC(=O)c2cncc(Br)c2)cc1	0	0	0	0	0	0	-
CC1(OC(=O)C2CCCC2)C(=O)C=C2C=C(c3ccsc3)N(C3CC3)C=C2C1=O (stereo not drawn)	?	?	0	0	0	0	-
CC1CCCN(C(=O)c2cc(S(=O)(=O)N3CCCCC3)c[nH]2)C1 (stereo not drawn)	0	0	0	0	0	0	-
